Positions count from the first letter of the chain named.

Assay in all cases: PBM; 200 nM protein, PBS
Common to all, as to details: dsDNA, one strand shown

The target in experiment [1] is NKX3-2 (Homo sapiens, UniProt P78367 192-278, P234S).
The target of experiment [2] is NKX3-2 (Homo sapiens, UniProt P78367 192-278).
Experiment [3] concerns the target T1, NKX2-6 (Homo sapiens, UniProt A6NCS4 118-204).
T1 sequence: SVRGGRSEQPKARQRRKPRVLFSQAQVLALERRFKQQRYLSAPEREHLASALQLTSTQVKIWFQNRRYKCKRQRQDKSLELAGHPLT

For experiment [4], the target named is T2, NKX2-6 (Homo sapiens, UniProt A6NCS4 118-204, F151L).
T2 sequence: T1 sequence with F34L

Experiment [5] concerns the target ALX4 (Homo sapiens, UniProt Q9H161 200-286).
Experiment [6] addresses ALX4 (Homo sapiens, UniProt Q9H161 200-286, Q225E).
The target of experiment [7] is PROP1 (Homo sapiens, UniProt O75360 56-141).
PROP1 (Homo sapiens, UniProt O75360 56-141), sequence (O75360 56-141): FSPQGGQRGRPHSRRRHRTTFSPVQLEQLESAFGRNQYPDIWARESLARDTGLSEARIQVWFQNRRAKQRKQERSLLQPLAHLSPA
The target of experiment [8] is PROP1 (Homo sapiens, UniProt O75360 56-141, R99H).
PROP1 (Homo sapiens, UniProt O75360 56-141, R99H), sequence (O75360 56-141 R99H): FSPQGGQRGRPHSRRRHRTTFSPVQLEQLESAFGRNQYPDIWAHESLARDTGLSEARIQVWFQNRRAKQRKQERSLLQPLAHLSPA
Experiment [9] deals with PROP1 (Homo sapiens, UniProt O75360 56-141, F88S).
PROP1 (Homo sapiens, UniProt O75360 56-141, F88S), sequence (O75360 56-141 F88S): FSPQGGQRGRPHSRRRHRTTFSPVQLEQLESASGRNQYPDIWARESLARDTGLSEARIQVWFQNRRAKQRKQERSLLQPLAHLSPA
The target of experiment [10] is ALX1 (Homo sapiens, UniProt Q15699 118-204, L144V).
ALX1 (Homo sapiens, UniProt Q15699 118-204, L144V), sequence (Q15699 118-204 L144V): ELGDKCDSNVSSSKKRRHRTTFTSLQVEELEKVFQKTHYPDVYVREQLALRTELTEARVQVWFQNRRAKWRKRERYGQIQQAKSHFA
The target in experiment [11] is HOXD13 (Homo sapiens, UniProt P35453 263-343, T313R).
HOXD13 (Homo sapiens, UniProt P35453 263-343, T313R), sequence (P35453 263-343 T313R): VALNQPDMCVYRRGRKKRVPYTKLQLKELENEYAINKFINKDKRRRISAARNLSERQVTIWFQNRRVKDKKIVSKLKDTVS
Experiment [12] concerns the target ALX1 (Homo sapiens, UniProt Q15699 118-204, L144R).
The target in experiment [13] is HOXD13 (Homo sapiens, UniProt P35453 263-343).
HOXD13 (Homo sapiens, UniProt P35453 263-343), sequence (P35453 263-343): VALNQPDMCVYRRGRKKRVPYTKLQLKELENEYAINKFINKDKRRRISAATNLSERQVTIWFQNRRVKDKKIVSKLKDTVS
For experiment [14], the target named is HOXD13 (Homo sapiens, UniProt P35453 263-343, T313A).
HOXD13 (Homo sapiens, UniProt P35453 263-343, T313A), sequence (P35453 263-343 T313A): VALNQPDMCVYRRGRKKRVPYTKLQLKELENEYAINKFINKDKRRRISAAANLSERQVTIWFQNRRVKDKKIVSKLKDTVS
Experiment [15] deals with ALX1 (Homo sapiens, UniProt Q15699 118-204).
ALX1 (Homo sapiens, UniProt Q15699 118-204), sequence (Q15699 118-204): as the sequence (Q15699 118-204 L144V) above, with V27L counted along it
The target in experiment [16] is MSX2 (Homo sapiens, UniProt P35548 130-214, R199I).
MSX2 (Homo sapiens, UniProt P35548 130-214, R199I), sequence (P35548 130-214 R199I): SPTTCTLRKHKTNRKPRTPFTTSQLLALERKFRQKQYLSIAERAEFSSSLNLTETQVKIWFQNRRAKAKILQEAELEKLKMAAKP
The target in experiment [17] is MSX2 (Homo sapiens, UniProt P35548 130-214).
MSX2 (Homo sapiens, UniProt P35548 130-214), sequence (P35548 130-214): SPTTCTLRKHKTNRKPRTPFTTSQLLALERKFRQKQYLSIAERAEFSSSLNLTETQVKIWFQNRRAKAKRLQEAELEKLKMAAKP
The target in experiment [18] is MSX2 (Homo sapiens, UniProt P35548 130-214, F161Y).
MSX2 (Homo sapiens, UniProt P35548 130-214, F161Y), sequence (P35548 130-214 F161Y): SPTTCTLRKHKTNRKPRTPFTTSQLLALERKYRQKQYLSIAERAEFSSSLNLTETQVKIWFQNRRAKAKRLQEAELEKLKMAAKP
Experiment [19] concerns the target T3, PAX4 (Homo sapiens, UniProt O43316 9-242, F177V).
T3 sequence: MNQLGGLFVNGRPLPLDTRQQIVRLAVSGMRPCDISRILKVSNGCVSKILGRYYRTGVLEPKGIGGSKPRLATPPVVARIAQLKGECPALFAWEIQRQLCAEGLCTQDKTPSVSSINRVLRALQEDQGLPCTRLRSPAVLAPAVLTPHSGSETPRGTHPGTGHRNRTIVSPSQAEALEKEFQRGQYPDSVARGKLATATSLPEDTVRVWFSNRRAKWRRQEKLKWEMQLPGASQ

The target of experiment [20] is T4, PAX4 (Homo sapiens, UniProt O43316 9-242, F177Y).
T4 sequence: T3 sequence with V169Y

NKX3-2 (Homo sapiens, UniProt P78367 192-278), sequence (P78367 192-278): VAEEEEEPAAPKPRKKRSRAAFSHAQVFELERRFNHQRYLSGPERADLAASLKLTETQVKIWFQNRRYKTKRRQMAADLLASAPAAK
ALX4 (Homo sapiens, UniProt Q9H161 200-286, Q225E), sequence (Q9H161 200-286 Q225E): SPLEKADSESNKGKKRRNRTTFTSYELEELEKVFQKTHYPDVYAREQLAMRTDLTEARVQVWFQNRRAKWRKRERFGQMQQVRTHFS
ALX4 (Homo sapiens, UniProt Q9H161 200-286), sequence (Q9H161 200-286): as the sequence (Q9H161 200-286 Q225E) above, with E26Q counted along it
NKX3-2 (Homo sapiens, UniProt P78367 192-278, P234S), sequence (P78367 192-278 P234S): as the sequence (P78367 192-278) above, with P43S counted along it
ALX1 (Homo sapiens, UniProt Q15699 118-204, L144R), sequence (Q15699 118-204 L144R): as the sequence (Q15699 118-204 L144V) above, with V27R counted along it

Regarding GCAGCCCC, the binding signal in the experiment with NKX3-2 [1] was 10.7 upbm affinity estimate (log intensity, higher = more binding, comparable within an allelic series); in the experiment with NKX3-2 [2], 10.7 upbm affinity estimate (log intensity, higher = more binding, comparable within an allelic series).
Turning to CGCTGCGC, the binding signal with NKX2-6 [3] was 9.4 upbm affinity estimate (log intensity, higher = more binding, comparable within an allelic series); with NKX2-6 [4], 9.26 upbm affinity estimate (log intensity, higher = more binding, comparable within an allelic series).
Consider CCCCGGGG, for which the binding signal with ALX4 [5] was 8.16 upbm affinity estimate (log intensity, higher = more binding, comparable within an allelic series); with ALX4 [6], 8.02 upbm affinity estimate (log intensity, higher = more binding, comparable within an allelic series); in the experiment with NKX2-6 [3], 9.57 upbm affinity estimate (log intensity, higher = more binding, comparable within an allelic series); with NKX2-6 [4], 9.2 upbm affinity estimate (log intensity, higher = more binding, comparable within an allelic series).
Turning to GGGGGGAC, the binding signal with PROP1 [7] was 6.32 upbm affinity estimate (log intensity, higher = more binding, comparable within an allelic series); with PROP1 [8], 6.19 upbm affinity estimate (log intensity, higher = more binding, comparable within an allelic series); in the experiment with PROP1 [9] it was 5.57 upbm affinity estimate (log intensity, higher = more binding, comparable within an allelic series).
In the case of CGGGCCGC, the binding signal with ALX1 [10] was 6.4 upbm affinity estimate (log intensity, higher = more binding, comparable within an allelic series); with HOXD13 [11], 9.48 upbm affinity estimate (log intensity, higher = more binding, comparable within an allelic series); with ALX1 [12] it was 6.44 upbm affinity estimate (log intensity, higher = more binding, comparable within an allelic series); with HOXD13 [13], 9.34 upbm affinity estimate (log intensity, higher = more binding, comparable within an allelic series); in the experiment with HOXD13 [14], 9.63 upbm affinity estimate (log intensity, higher = more binding, comparable within an allelic series); in the experiment with ALX1 [15] it was 6.51 upbm affinity estimate (log intensity, higher = more binding, comparable within an allelic series).
Turning to CGCGTGGC, the binding signal was 9.55 upbm affinity estimate (log intensity, higher = more binding, comparable within an allelic series) with MSX2 [16]; 9.66 upbm affinity estimate (log intensity, higher = more binding, comparable within an allelic series) in the experiment with MSX2 [17]; 9.65 upbm affinity estimate (log intensity, higher = more binding, comparable within an allelic series) with MSX2 [18].
For CCACCCGC, the binding signal in the experiment with MSX2 [16] was 9.63 upbm affinity estimate (log intensity, higher = more binding, comparable within an allelic series); in the experiment with MSX2 [17], 9.57 upbm affinity estimate (log intensity, higher = more binding, comparable within an allelic series); with MSX2 [18], 9.69 upbm affinity estimate (log intensity, higher = more binding, comparable within an allelic series).
Consider GGGGGCAA, for which the binding signal with PAX4 [19] is 9.04 upbm affinity estimate (log intensity, higher = more binding, comparable within an allelic series); with PAX4 [20], 9.1 upbm affinity estimate (log intensity, higher = more binding, comparable within an allelic series).
Consider CAGCGCCG, for which the binding signal in the experiment with PAX4 [19] is 9.19 upbm affinity estimate (log intensity, higher = more binding, comparable within an allelic series); with PAX4 [20] it was 9.21 upbm affinity estimate (log intensity, higher = more binding, comparable within an allelic series).
For GTCCGGAC, the binding signal in the experiment with PROP1 [7] was 6.74 upbm affinity estimate (log intensity, higher = more binding, comparable within an allelic series); with PROP1 [8], 6.64 upbm affinity estimate (log intensity, higher = more binding, comparable within an allelic series); with PROP1 [9] it was 6.7 upbm affinity estimate (log intensity, higher = more binding, comparable within an allelic series).
On to CTCCGCCC, for which the binding signal is 9.16 upbm affinity estimate (log intensity, higher = more binding, comparable within an allelic series) with PAX4 [19] and 9.22 upbm affinity estimate (log intensity, higher = more binding, comparable within an allelic series) with PAX4 [20].
On to CTGGCCCA, for which the binding signal is 8.03 upbm affinity estimate (log intensity, higher = more binding, comparable within an allelic series) in the experiment with ALX4 [5] and 8 upbm affinity estimate (log intensity, higher = more binding, comparable within an allelic series) in the experiment with ALX4 [6].
As for CCCCAGCG, the binding signal in the experiment with MSX2 [16] was 9.51 upbm affinity estimate (log intensity, higher = more binding, comparable within an allelic series); with MSX2 [17], 9.6 upbm affinity estimate (log intensity, higher = more binding, comparable within an allelic series); with MSX2 [18] it was 9.52 upbm affinity estimate (log intensity, higher = more binding, comparable within an allelic series); with NKX3-2 [1], 10.5 upbm affinity estimate (log intensity, higher = more binding, comparable within an allelic series); with NKX3-2 [2], 10.6 upbm affinity estimate (log intensity, higher = more binding, comparable within an allelic series).
As for CCCTAGGG, the binding signal with NKX3-2 [1] was 10.6 upbm affinity estimate (log intensity, higher = more binding, comparable within an allelic series); with NKX3-2 [2], 10.5 upbm affinity estimate (log intensity, higher = more binding, comparable within an allelic series).
For the sequence CAGGCCCG, the binding signal is 8 upbm affinity estimate (log intensity, higher = more binding, comparable within an allelic series) with ALX4 [5]; 7.92 upbm affinity estimate (log intensity, higher = more binding, comparable within an allelic series) with ALX4 [6]; 9.39 upbm affinity estimate (log intensity, higher = more binding, comparable within an allelic series) with MSX2 [16]; 6.27 upbm affinity estimate (log intensity, higher = more binding, comparable within an allelic series) with ALX1 [10]; 6.24 upbm affinity estimate (log intensity, higher = more binding, comparable within an allelic series) with ALX1 [12]; 9.3 upbm affinity estimate (log intensity, higher = more binding, comparable within an allelic series) with MSX2 [17]. The binding signal was 9.36 upbm affinity estimate (log intensity, higher = more binding, comparable within an allelic series) with MSX2 [18] and 6.21 upbm affinity estimate (log intensity, higher = more binding, comparable within an allelic series) with ALX1 [15].
In the case of AGCCGGCT, the binding signal with ALX1 [10] was 6.54 upbm affinity estimate (log intensity, higher = more binding, comparable within an allelic series); with ALX1 [12] it was 6.74 upbm affinity estimate (log intensity, higher = more binding, comparable within an allelic series); in the experiment with ALX1 [15], 6.76 upbm affinity estimate (log intensity, higher = more binding, comparable within an allelic series).
Consider CGGCCACC, for which the binding signal with HOXD13 [11] was 9.38 upbm affinity estimate (log intensity, higher = more binding, comparable within an allelic series); with HOXD13 [13], 9.42 upbm affinity estimate (log intensity, higher = more binding, comparable within an allelic series); with HOXD13 [14], 9.39 upbm affinity estimate (log intensity, higher = more binding, comparable within an allelic series).
Regarding CCGCCAGC, the binding signal in the experiment with NKX2-6 [3] is 8.92 upbm affinity estimate (log intensity, higher = more binding, comparable within an allelic series); with NKX2-6 [4], 9.24 upbm affinity estimate (log intensity, higher = more binding, comparable within an allelic series).
Take AGCGGCGC: the binding signal was 9.52 upbm affinity estimate (log intensity, higher = more binding, comparable within an allelic series) with HOXD13 [11]; 9.67 upbm affinity estimate (log intensity, higher = more binding, comparable within an allelic series) in the experiment with HOXD13 [13]; 9.61 upbm affinity estimate (log intensity, higher = more binding, comparable within an allelic series) with HOXD13 [14].
As to CGCAGCGC, the binding signal is 6.83 upbm affinity estimate (log intensity, higher = more binding, comparable within an allelic series) with PROP1 [7]; 6.82 upbm affinity estimate (log intensity, higher = more binding, comparable within an allelic series) in the experiment with PROP1 [8]; 6.74 upbm affinity estimate (log intensity, higher = more binding, comparable within an allelic series) with PROP1 [9].
For the sequence GCCAGTCC, the binding signal was 9.53 upbm affinity estimate (log intensity, higher = more binding, comparable within an allelic series) in the experiment with HOXD13 [11]; 9.55 upbm affinity estimate (log intensity, higher = more binding, comparable within an allelic series) with HOXD13 [13]; 9.63 upbm affinity estimate (log intensity, higher = more binding, comparable within an allelic series) with HOXD13 [14].
As to AGCTCCGC, the binding signal with NKX2-6 [3] is 9.07 upbm affinity estimate (log intensity, higher = more binding, comparable within an allelic series); with NKX2-6 [4] it was 9.27 upbm affinity estimate (log intensity, higher = more binding, comparable within an allelic series).
